17 compounds from PubChem BioAssay can be followed below.

In assay [1] the test system is Human papillomavirus type 1a protein E7 (residues 44-93). As to the kind of experiment: HPV1a E7 fragment binders on microarrays, primary screen, biochemical, small-molecule microarray, residues 44-93, 635 nm fluorescence (AID 1108).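 Further: E7 fragment applied at 1 µg/mL in TBST for 1 h at 4 C; score combines spot fluorescence with its signal to noise ratio.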 The following applies: small-molecule microarray binding, fluorescence 635 nm; higher = more signal.
Assay [2] is described as follows: modulators of HCV replicon luciferase signal, primary screen, HCV replication inhibitor project, Huh7 cells, luciferase reporter (AID 1109).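 Further: huh7 hepatoma cells harbouring a luciferase neomycin HCV replicon reporter; luciferase luminescence as measure of HCV replicon replication; test concentration not given here.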 The following applies: 48 h, higher = more signal. In general terms: In antiviral work, replicon cells carry a viral genome segment that copies itself.
The target in assay [3] is Left-right determination factor 2 (Homo sapiens) (UniProt O00292). Briefly: LEFTY2 binders on small-molecule microarrays, primary screen, biochemical, small-molecule microarray, 635 nm fluorescence scan (AID 1110). The following applies: LEFTY2 binding, higher = more signal.
For assay [4], the target named is Calmodulin-1 (Homo sapiens) (UniProt P0DP23). As to the kind of experiment: CALM1 binders on microarrays, EGTA buffer, profiling panel, biochemical, small-molecule microarray, Cy5-labelled CALM1 (AID 1111).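 Further: labelled calmodulin applied in Tris saline Tween buffer holding calcium plus EGTA and DTT.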 The following applies: Cy5-CALM1 binding fluorescence, higher = more signal.
The target is the same in assay [5]. Briefly: calcium-bound CALM1 binders on microarrays, profiling panel, artefact control for SMM control-protein annotation, biochemical, small-molecule microarray, Cy5-labelled CALM1, plus calcium (AID 1112).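 Further: score merges spot fluorescence with signal to noise from triplicate slides.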 The following applies: Cy5-CALM1 binding fluorescence, higher = more signal.
Assay [6] can be described thus: small-molecule microarray binders of probe aWnt5a, primary screen, biochemical, biotinylated probe, 635/667 nm fluorescence (AID 1113).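 Further: score merges 667 nm fluorescence intensity with signal-to-noise per printed feature.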 The following applies: higher = more signal.
A short description of assay [7]: small-molecule microarray binders of probe aShh, primary screen, biochemical, biotinylated probe, 635/667 nm fluorescence (AID 1114).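 Further: probe is biotin-labelled aShh protein from a stem cell growth factor screen; measures binding of labelled protein to compounds printed on the slide; score merges feature fluorescence at 667 nm with signal-to-noise.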 Particulars: higher = more signal.
The nature of assay [8]: small-molecule microarray binders of probe aNog, primary screen, biochemical, biotinylated probe, 635/667 nm fluorescence (AID 1115).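 Further: probe is biotinylated aNog protein used at 0.15 µg/mL for 1 h at 4 C; z-score combines 667 nm fluorescence of each spot with its signal to noise.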 Particulars: higher = more signal.
In assay [9] the target is Torsin-1A-interacting protein 1 (Homo sapiens) (UniProt Q5JTV8). Briefly: LAP1 binders from COS7 cell lysate, primary screen, small-molecule microarray, 635/667 nm fluorescence (AID 1116). Particulars: COS7-hLAP1 lysate binding, 635 nm fluorescence, higher = more signal.
Assay [10] has as its target Alpha-bungarotoxin (Bungarus multicinctus) (UniProt P60615). Briefly: alpha-bungarotoxin binders on microarray, profiling panel, artefact control for SMM control protein annotation, biochemical, small-molecule microarray, Alexa647 label, 635/667 nm fluorescence (AID 1117). The following applies: alpha-BTX-A647 binding fluorescence, higher = more signal.

Alpha-bungarotoxin (Bungarus multicinctus), sequence (P60615 whole entry, looked up): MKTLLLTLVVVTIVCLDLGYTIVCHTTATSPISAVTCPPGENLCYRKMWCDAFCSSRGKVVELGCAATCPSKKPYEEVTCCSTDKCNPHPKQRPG
Torsin-1A-interacting protein 1 (Homo sapiens), sequence (Q5JTV8 whole entry, looked up): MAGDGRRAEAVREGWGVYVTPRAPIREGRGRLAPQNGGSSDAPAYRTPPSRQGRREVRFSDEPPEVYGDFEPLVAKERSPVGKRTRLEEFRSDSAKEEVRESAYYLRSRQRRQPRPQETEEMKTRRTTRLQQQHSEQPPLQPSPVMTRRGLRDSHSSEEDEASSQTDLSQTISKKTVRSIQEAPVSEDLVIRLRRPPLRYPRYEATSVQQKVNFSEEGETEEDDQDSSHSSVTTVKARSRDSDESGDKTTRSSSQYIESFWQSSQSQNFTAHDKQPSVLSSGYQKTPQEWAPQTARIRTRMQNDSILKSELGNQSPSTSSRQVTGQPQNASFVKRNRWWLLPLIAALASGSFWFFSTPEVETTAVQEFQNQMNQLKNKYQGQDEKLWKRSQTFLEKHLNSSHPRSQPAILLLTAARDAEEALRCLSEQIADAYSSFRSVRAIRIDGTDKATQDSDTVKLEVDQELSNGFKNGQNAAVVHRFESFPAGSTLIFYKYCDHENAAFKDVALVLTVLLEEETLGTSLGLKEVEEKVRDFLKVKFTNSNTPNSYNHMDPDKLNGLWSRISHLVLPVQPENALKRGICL
Left-right determination factor 2 (Homo sapiens), sequence (O00292 whole entry, looked up): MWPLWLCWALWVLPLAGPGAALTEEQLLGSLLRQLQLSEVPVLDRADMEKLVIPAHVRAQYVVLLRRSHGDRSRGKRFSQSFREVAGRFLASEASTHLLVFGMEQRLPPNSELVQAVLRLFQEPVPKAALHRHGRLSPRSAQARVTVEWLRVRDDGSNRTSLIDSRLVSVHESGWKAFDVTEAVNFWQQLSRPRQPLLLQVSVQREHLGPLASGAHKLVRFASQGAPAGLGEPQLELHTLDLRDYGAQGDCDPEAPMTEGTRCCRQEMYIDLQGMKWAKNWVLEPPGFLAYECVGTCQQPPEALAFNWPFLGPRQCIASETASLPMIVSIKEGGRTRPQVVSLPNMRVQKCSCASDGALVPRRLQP

As for `COc1ccc([Si](C)(C)[C@@H]2[C@@H](CCO)O[C@]3(C(=O)N(Cc4ccccc4)c4ccc(N5C(=O)c6cccc7cccc5c67)cc43)[C@H]2C)cc1`, the composite z-score in assay [1] is -0.432; in [3], -0.558; in assay [4] it was 0.991; in [5] it was 0.836; in assay [6], -0.251; in [7] it was -0.237. Besides, the composite z-score is 0.2 in [8], -0.697 in assay [9] and 0.0366 in assay [10]. This compound showed a z-score in [2] of -4.17.
Take `CC(=O)NCCCC[C@@H]1NC(=O)[C@@H]2C[C@H](C(=O)NCCCCCN)[C@H](c3ccc(O)cc3)N2C1=O`: the composite z-score is 1.32 in assay [1]; 1.31 in assay [3]; 0.331 in assay [4]; 0.711 in [5]; 0.258 in assay [6]; -0.0794 in assay [7]. For the same compound, the composite z-score in [8] was -0.158; in [9] it was 1.31; in assay [10], 0.766. In assay [2], the z-score was -0.663.
Consider `C=CCC(OC(C)=O)[C@@H]1[C@@H](N(Cc2cc3ccccc3o2)C(=O)Cc2ccc(F)cc2)c2cc(OCCCO)ccc2N1C(=O)Cc1ccc2ccccc2c1` (stereo not given in full), for which the composite z-score in assay [1] is -0.266; in assay [3] it was -0.537; in assay [4], 0.0637; in assay [5], 0.34; in assay [6] it was -0.147; in assay [7], 0.0639. Besides, the values for the composite z-score in [8], in assay [9] and in [10] were -0.136, 0.0568 and 0.317, respectively. The same compound yielded a z-score in [2] of 0.185.
Turning to `COc1ccc(C(=O)Nc2ccc(CN3C(=O)[C@]4(O[C@H](CC(=O)N5Cc6ccccc6C[C@H]5CO)[C@@H]([Si](C)(C)c5ccc(OC)cc5)[C@@H]4C)c4ccccc43)cc2)cc1`, the composite z-score is 1.33 in assay [1]; 0.575 in assay [3]; 0.301 in assay [4]; -0.376 in assay [5]; -0.128 in assay [6]; -0.232 in [7]. Also, the composite z-score in assay [8] was -0.31; in [9], 0.795; in assay [10] it was 1.31. The z-score in assay [2] was -3.58.
Regarding `CC[C@@H]1C=C(C(=O)O)[C@H](c2ccc(C#N)cc2)N1S(=O)(=O)c1ccc(C)cc1`, the composite z-score was 0.458 in assay [1]; 0.635 in [3]; 1.45 in assay [4]; -0.0241 in [5]; 0.0136 in assay [6]; -0.0324 in assay [7]. The composite z-score in [8] amounted to 0.598; in [9], 2.47; in [10] it was 0.62. The same compound showed a z-score in [2] of -0.651.
For the compound `CC(C)C(O)C1C=CC2C(=O)N(c3ccccc3)C(=O)C2N1Nc1ccccc1` (stereo not given), the composite z-score is 1.5 in assay [1]; 0.138 in assay [3]; 1.71 in assay [4]; 0.325 in [5]; 0.0324 in assay [6]; -0.156 in assay [7]. The composite z-score in [8] stood at 1.32; in [9] it was 1.1; in assay [10], 1.23. In [2], this compound displayed a z-score of -0.831.
With `CCCCCC1=C2CNC(C)(C(=O)OC)C=C2C(C)C1=O` (stereo not given), the composite z-score in [1] is -0.696; in assay [3] it was -0.37; in [4] it was 0.764; in assay [5], 0.897; in assay [6], -0.0519; in assay [7], 0.265. Also, the values for the composite z-score in assay [8], in assay [9] and in [10] were 1.17, 0.137 and -0.0075, respectively. This compound also returned a z-score in [2] of -0.654.
As for `CCCC=C(CCC)[C@@H](NC(=O)C(C)(C)C)c1ccc(C(=O)OC)cc1`, the composite z-score in assay [1] was 1.32; in assay [3], -0.494; in assay [4], 1.72; in assay [5] it was 1.43; in [6], 0.191; in assay [7], 0.572. Besides, the composite z-score in assay [8] was 1.98; in assay [9], 0.321; in assay [10], 1.5. The z-score in assay [2] is -1.01.
In the case of `COC(=O)C1=CC(CCCO)=CC(c2cccs2)N(Cc2cccc(OC(F)(F)F)c2)C=C1C(=O)OC` (stereo not given), the composite z-score in assay [1] was 0.91; in [3], 0.151; in [4], 2.05; in [5], 0.804; in [6], -0.0194; in [7], 0.0121. For the same compound, the composite z-score in [8] was found to be 0.145; in [9], 2.41; in assay [10], 1.02. For the same compound, in [2], the z-score was -1.88.
As to `COC(=O)C1=CC(CCCO)=CC(c2cccs2)N(C)C=C1C(=O)OC` (stereo not given), the composite z-score in [1] was 0.0867; in assay [3] it was -0.876; in assay [4] it was 0.127; in [5] it was 0.618; in [6], -0.0981; in [7], -0.165. Also, the composite z-score in [8] is -0.0879; in assay [9] it was 0.044; in assay [10], 0.498. The same compound gave a z-score in assay [2] of -1.31.
With `CCCCCN1CC=CC23O[C@@H]4/C=C\CCC(C)OC(=O)C4[C@H]2C(=O)N(C(CO)C(C)C)[C@@H]3C1=O` (stereo not given in full), the composite z-score in assay [1] was -0.333; in assay [3] it was -0.214; in assay [4], -0.983; in assay [5], -0.876; in assay [6], -0.172; in [7], -0.469. Further, the composite z-score was -0.463 in assay [8], 0.163 in assay [9] and 0.0325 in assay [10]. In [2], this compound gave a z-score of -1.64.
In the case of `[N-]=[N+]=Nc1ccccc1[C@H]1OC(c2ccc(OCCCO)cc2)=N[C@@]1(Cc1ccccc1)C(=O)NCCN1CCOCC1`, the composite z-score in assay [1] was 0.632; in [3], 0.331; in assay [4] it was 2.07; in assay [5], 0.469; in assay [6], 0.248; in assay [7], 0.171. Further, the values for the composite z-score in assay [8], in [9] and in assay [10] were -0.61, 0.998 and 1.8, respectively. In assay [2], the z-score was -1.85.
As to `CCOC(=O)C1=C[C@@H](C(C)C)N(S(=O)(=O)c2ccc(C)cc2)[C@H]1c1ccc(C(F)(F)F)cc1`, the composite z-score in assay [1] was 1.4; in [3] it was 0.499; in [4], 1.07; in assay [5], -0.0824; in assay [6], -0.0607; in assay [7], 0.296. In addition, the composite z-score in assay [8] stood at 0.868; in assay [9], 0.76; in assay [10], 1.06. This compound also showed a z-score in assay [2] of -0.972.
For the compound `O=C(O)[C@@H]1[C@@H]2C(=O)N(c3ccccc3)C(=O)[C@@H]2C[C@@H]1Sc1ccccc1`, the composite z-score was -0.933 in assay [1]; -0.603 in assay [3]; 0.172 in assay [4]; 0.474 in assay [5]; 0.0676 in assay [6]; 0.328 in assay [7]. Also, the composite z-score in [8] was -0.0554; in assay [9] it was 0.351; in assay [10] it was -0.909. The compound further had a z-score in assay [2] of 0.0105.
Consider `OCCCC1=CC(c2ccc(CN3CCCC3)cc2)N(Cc2cc3c(cc2Br)OCO3)CC1` (stereo not given), for which the composite z-score was -0.377 in assay [1]; 0.477 in [3]; -0.464 in assay [4]; -0.811 in assay [5]; -0.0735 in assay [6]; 0.0611 in [7]. The composite z-score in assay [8] was found to be 0.162; in [9], 1.17; in assay [10], 0.396. This compound also gave a z-score in [2] of -3.23.
With `CC1=C2[C@@H](CCc3ccccc3)OB(O)C[C@@H]2[C@@H]2C(=O)N(C)C(=O)[C@@H]2C1`, the composite z-score is 0.135 in assay [1]; 0.173 in [3]; 0.0309 in assay [4]; -0.338 in assay [5]; -0.0519 in [6]; 0.0469 in assay [7]. Further, the composite z-score in assay [8] is -0.137; in assay [9], 0.284; in assay [10] it was 0.769. The same compound returned a z-score in assay [2] of -0.779.
Take `C=CCNC(=O)[C@@H]1[C@H]2C(=O)O[C@H](c3ccccc3)[C@H](c3ccccc3)N2[C@H](c2ccccc2OCCO)[C@@]12C(=O)Nc1ccc(C#CCC(C(=O)OC)C(=O)OC)cc12`: the composite z-score in assay [1] is 0.562; in assay [3], -0.034; in assay [4], 0.138; in assay [5], -0.147; in [6], -0.0258; in [7], -0.147. For the same compound, the figures for the composite z-score in [8], in assay [9] and in assay [10] were -0.303, 0.458 and 0.894, respectively. This compound also registered a z-score in assay [2] of -3.28.
